Data: PubChem BioAssay AID504660 (National Center for Advancing Translational Sciences (NCATS), 2011)
Out of some 360,000 compounds screened, about 3,700 (1%) were called active. The full list was thinned out, with actives kept by preference. A number with no mark means an inactive call. Rule as the data show it: active = activation above about 30%; inactive = the rest.
Also: 0% is about no effect.

These compounds were tested against D(1A) dopamine receptor (Homo sapiens) (UniProt P21728) (assay: Allosteric Agonists of the Human D1 Dopamine Receptor: qHTS). Conditions: HEK293 T-REx D1 cells, calcium flux, agonist mode; at 2 µM; hits give high values.
D(1A) dopamine receptor (Homo sapiens), sequence (P21728 whole entry, looked up): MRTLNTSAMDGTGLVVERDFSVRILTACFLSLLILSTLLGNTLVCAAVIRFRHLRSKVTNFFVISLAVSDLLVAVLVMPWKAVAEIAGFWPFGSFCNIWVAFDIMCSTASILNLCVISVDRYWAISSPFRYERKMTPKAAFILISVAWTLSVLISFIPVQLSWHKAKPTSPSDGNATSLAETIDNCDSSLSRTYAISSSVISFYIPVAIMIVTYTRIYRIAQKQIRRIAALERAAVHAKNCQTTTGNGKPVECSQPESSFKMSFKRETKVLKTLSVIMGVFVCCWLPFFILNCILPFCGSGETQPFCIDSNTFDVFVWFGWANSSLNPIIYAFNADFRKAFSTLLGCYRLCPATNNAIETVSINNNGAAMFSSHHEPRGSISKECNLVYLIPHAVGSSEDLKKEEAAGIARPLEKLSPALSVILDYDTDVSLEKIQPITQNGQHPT
Excerpt: NIH Chemical Genomics Center [NCGC] NIH Molecular Libraries Probe Centers Network [MLPCN] MLPCN Grant: NS064831-01 Assay Submitter (PI): David Sibley Dopamine receptors (DARs) are involved in the etiology and/or therapy of a number of neuropsychiatric and endocrine disorders. For instance, all receptor-based antiparkinsonian drugs work via stimulating the D1 DAR subtype whereas all FDA-approved antipsychotic agents are antagonists of this receptor. […] There are three different types of allosteric modulators that we are seeking, two of which will stimulate or augment receptor signaling, allosteric agonists and potentiators, while the third, allosteric antagonists, will attenuate receptor signaling. The present primary screening assay measures compound agonism by tracking calcium flux in a […], inducible Hek293 Trex D1 cell line.
Freshly passaged cells are plated in 1536 well black, clear bottom plates at a density of 4000 cells/well in 3 ul of complete media containing 1x tetracycline inducer. After an overnight incubation at […] in 5% CO2, cells are loaded with 2 ul of the no wash Calcium Assay Kit (ABD Bioquest) and incubated at room temperature for 30 to 90 minutes. Agonist read: A 10 cycle (1 second/cycle) baseline measurement is taken and then the FDSS online 1536 pintool delivers 23 nl of compound library (as well as dopamine controls) to the plate. The plate is measured for kinetically at 1 cycle/sec for 180 seconds and is considered to be the agonist portion of the assay (eg, compounds which activate a positive calcium response during this portion are flagged as potential agonists). Following the 180 second read, 1 ul of either an EC20 (positive modulation assay) or EC80 (negative modulation assay) is delivered by an onboard pipette head. Measurements are taken kinetically for an additional 180 seconds.
For COc1ccc(Br)cc1CNCCc1cccc(Cl)c1, the activation was 34.4% (active). For COc1ccc(N=Cc2c(O)n(C)c(=O)[nH]c2=O)cc1, the activation was 2.19%. In the case of CCCCCCCCCCCCn1ccc(=N)cc1, the activation is reported as 52.6% (active). For COC(=O)C(c1ccccc1)N1CCCCCC1 (stereo not given), the activation was 40% (active). For CC(Cc1ccccc1)NCCC(c1ccccc1)c1ccccc1 (stereo not given), the activation was 19.9%. Cc1cccc(Cn2cccc(C(=O)Nc3ccc4c(c3)OCCO4)c2=O)c1 showed an activation of 5.25%. For Cc1ccc(NC(=O)N(Cc2ccc3c(c2)OCO3)C2CCN(Cc3ccccc3)CC2)cc1F, the activation was 9.83%. With CC(C)c1ccc(O)c(CN2CCN(c3ccccc3)CC2)c1 the activation was 93% (active). CCCCC(=O)N/N=C/c1c(O)n(CCC2=CCCCC2)c(=O)[nH]c1=O was tested, and the activation was 2.44%. Compound COc1ccccc1N1CCN(C(CNC(=O)Oc2ccccc2)c2cccnc2)CC1 (stereo not given) has an activation of 0.177%. In the case of COc1ccc(CN2CCN(c3ccccc3F)CC2)c(OC)c1, the activation is reported as 4.33%. Compound CCN(CC)c1ccc([N+](=O)[O-])c2cccnc12 has an activation of 6.86%. In the case of Cc1cc2ccccn2c1C(C[N+](=O)[O-])c1c(F)cccc1Cl (stereo not given), the activation is reported as 0.11%. NCC(O)c1ccc(O)cc1 (stereo not given) showed an activation of 0.942%. With CCCCC(=O)N/N=C/c1c(O)n(-c2ccccc2)c(=O)[nH]c1=O the activation was -0.172%. COC(=O)N1C(c2ccccc2)C1c1ccccc1 (stereo not given) gave an activation of 6.43%. For O=C(c1cc2nc(-c3ccccc3)cc(-c3ccccc3)n2n1)N1CCC2(CC1)OCCO2, the activation was 1.75%. Work on CCN1CCN(Cc2cc(OC)c3c(c2)OCO3)CC1 yielded an activation of 3.83%. COc1ccc(CNCCc2c[nH]c3ccccc23)cc1OC was tested, and the activation was 12.6%. Work on Cc1ccc(-n2c(/C=C/c3cccc(C(F)(F)F)c3)nc3ccccc3c2=O)cc1 yielded an activation of -0.792%. For COc1ccc(-c2nn(CCC#N)cc2C(=O)O)cc1, the activation was 2.02%. COc1ccc(C(=O)C2CN(C)CC2C(=O)c2ccc(OC)cc2)cc1 (stereo not given) gave an activation of 4.65%. Compound NC(=O)Nc1cccc(C(F)(F)F)c1 has an activation of 1.22%. In the case of CC(=O)c1c(O)n(C2CCCCCC2)c(=O)[nH]c1=O, the activation is reported as 2.24%. CCN1C(=O)C(=Cc2c(C)n(CC(=O)NCC3CCCO3)c3ccccc23)C(=O)N(CC)C1=S (stereo not given) was tested, and the activation was 8.52%. In the case of CN(C)c1nc(N(C)C)nc(N(C#N)CCCl)n1, the activation is reported as 1.85%. CCCCC(=O)N/N=C/c1c(O)n(CC)c(=S)n(CC)c1=O was tested, and the activation was 71.8% (active). With COc1ccc(CNCCc2ccc3c(c2)OCO3)c(OC)c1OC the activation was 11.4%. With O=C1C2(Cl)C3(Cl)C4(Cl)C(Cl)(Cl)C5(Cl)C3(Cl)C1(Cl)C5(Cl)C24Cl (stereo not given) the activation was 99.6% (active). Work on Oc1cc2c(cc1CN1CCN(c3ccccc3)CC1)OCO2 yielded an activation of 2.23%.
